# Biological target: SULT1A2
# Test: pooled miR-30 sensor sort-seq; sequence = guide strand
# Conditions: shRNA
# Note: reference of the scale not given here.
row,Sequence,sensor-assay potency score (higher = more potent)
1,TTTATTCTGGAGCCTCTTGGTC,-0.833
2,TGGTCCATGAACTCCCGGCGGA,-1.53
3,TTTTTCAGAGTCTCCATCCCTG,-0.0359
4,TCTTGCACGTGCTGGTACCAGG,-1.6
5,TGAGGTCCACAGTCTCCTCTGG,-0.796
6,TGGGACTTTGAACTCAAGGAAG,-1.59
7,ATGAGGTCCACAGTCTCCTCTG,-1
8,TTATTCTGGAGCCTCTTGGTCA,-0.61
9,TAGGAAACCGCCACATCCTTTG,-0.928
10,TCCAGCCATGAACTTCTCCAGG,-1.76

# Biological target: SULT6B1
# Test: as above
# Conditions: shRNA
row,Sequence,sensor-assay potency score (higher = more potent)
1,TAATTTGTCATAGTGGAGGTGA,0.271
2,TATTCTCGAAGATAGACCCAGG,-0.373
3,TTATTCTCGAAGATAGACCCAG,-0.349
4,TATAATATGAACTTAACATTGT,-0.395
5,TACTGCTGTATCTTTAGGGTTT,-0.446
6,TATGAACTTAACATTGTCGCCA,0.543
7,TAATATGAACTTAACATTGTCG,0.349
8,TGTCCTTTCATGAACTGTCTGA,0.266
9,TGGAATATCGGGGACATCGTTG,-1.15
10,TAATTCACTGACAATGTGGAGA,-0.0659
11,TGAACTTAACATTGTCGCCATC,-1.22
12,TATTAATTCACTGACAATGTGG,-0.366

# — the OligoGym collection
